Results on 11 compounds are retold here after article PMC5540273 (PLoS ONE, 2017).

What all share (conditions): concentration: 1 μM, replicates: in singlicate; n = 1
Experiment [1] has as its system T1, PKAC-beta.
T1 construct: gene PRKACB

In experiment [2] the test system is PKMYT1.
Experiment [3] concerns PKN1.
The test system of experiment [4] is PKN2.
Experiment [5] concerns PLK1.
In experiment [6] the test system is PLK2.
Experiment [7] deals with PLK3.
The subject of experiment [8] is PLK4.
In experiment [9] the test system is PRKCD.
Experiment [10] has as its system PRKCE.
Experiment [11] concerns PRKCH.
In experiment [12] the test system is PRKCI.
The test system of experiment [13] is PRKCQ.
The subject of experiment [14] is PRKD1.
The subject of experiment [15] is PRKD2.
The subject of experiment [16] is PRKD3.
The subject of experiment [17] is PRKG1.
Experiment [18] has as its system PRKG2.
Experiment [19] concerns T2, PRKR.
T2 construct: gene EIF2AK2

The subject of experiment [20] is PRKX.
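Further: KINOMEscan kinase panel screen.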

For `CC(C)c1ccc(O)cc1Nc1ccnc2ccc(C(F)(F)F)cc12` [GW482059], the “%Inh” value in experiment [1] is reported as 16%; in experiment [2], 0%; in [3] it was 36%; in [4], 0%; in experiment [5], 0%; in experiment [6] it was 0%. Besides, the “%Inh” value in experiment [7] is given as 0%; in [8], 0%; in experiment [9], 0%; in [10], 0%; in [11], 28%; in [12], 18%. The “%Inh” value in [13] is 0%; in experiment [14], 0%; in experiment [15], 2%; in [16] it was 27%; in experiment [17], 15%; in experiment [18] it was 0%. In addition, the “%Inh” value in experiment [19] and in [20] was 0% each time.
Regarding `Cc1ccc(-c2nc(Nc3ccncc3)c3ccccc3n2)s1` [GSK189015], the “%Inh” value in experiment [1] was 18%; in experiment [2], 19%; in experiment [3], 26%; in experiment [4] it was 20%; in experiment [5], 0%; in [6] it was 0%. For the same compound, the “%Inh” value is 0% in experiment [7]; 0% in experiment [8]; 15% in [9]; 0% in experiment [10]; 29% in experiment [11]; 20% in [12]. The “%Inh” value in experiment [13] was determined as 29%; in experiment [14], 18%; in experiment [15] it was 14%; in [16], 22%; in experiment [17], 12%; in experiment [18] it was 0%. The “%Inh” value in [19] amounted to 0%; in [20] it was 19%.
Turning to `O=C(Nc1n[nH]c2nc(-c3ccco3)c(Br)cc12)C1CCN(Cc2ccccc2)C1.O=C(O)[C@H](O)[C@@H](O)C(=O)O` (stereo not shown) [SB-742034], the “%Inh” value is 15% in [1]; 8% in [2]; 0% in experiment [3]; 41% in experiment [4]; 3% in experiment [5]; 24% in [6]. For the same compound, the “%Inh” value in [7] came to 5%; in [8] it was 22%; in [9], 35%; in experiment [10], 1%; in experiment [11], 14%; in experiment [12], 34%. Besides, the “%Inh” value in experiment [13] is reported as 4%; in [14] it was 14%; in [15], 0%; in [16] it was 18%; in experiment [17] it was 0%; in experiment [18] it was 2%. In addition, the “%Inh” value was 5% in experiment [19] and 0% in experiment [20].
On to `NS(=O)(=O)c1cccc(N/C=C2\C(=O)Nc3ccc(S(=O)(=O)Cc4c(Cl)cccc4Cl)cc32)c1` [GSK398099], for which the “%Inh” value was 0% in experiment [1]; 5% in experiment [2]; 38% in experiment [3]; 0% in experiment [4]; 1% in [5]; 0% in experiment [6]. In addition, the “%Inh” value in experiment [7] is 0%; in [8], 18%; in [9], 0%; in experiment [10], 11%; in [11], 0%; in experiment [12], 6%. The “%Inh” value stood at 0% in [13]; 0% in experiment [14]; 0% in experiment [15]; 17% in experiment [16]; 0% in [17]; 100% in experiment [18]. Moreover, the “%Inh” value in [19] turned out to be 0%; in experiment [20] it was 12%.
With `Cc1c(Cn2c(C)c(C)n3c(=O)cc(N4CCOCC4)nc23)cccc1C(F)(F)F` [GSK2328680], the “%Inh” value is reported as 0% in experiment [1]; 17% in experiment [2]; 0% in [3]; 0% in [4]; 0% in [5]; 100% in experiment [6]. In addition, the “%Inh” value in [7] is 0%; in experiment [8], 0%; in [9], 0%; in experiment [10], 0%; in experiment [11], 23%; in [12] it was 0%. In addition, the “%Inh” value in experiment [13] is given as 8%; in experiment [14], 0%; in [15], 18%; in [16], 8%; in experiment [17], 5%; in experiment [18] it was 91.2%. In addition, the “%Inh” value in experiment [19] and in experiment [20] was 0% throughout.
`COc1ccc(CSc2nnc(-c3ccc4ncsc4c3)o2)cc1C(F)(F)F`: the “%Inh” value stood at 1% in experiment [1]; 22% in [2]; 0% in [3]; 0% in experiment [4]; 0% in [5]; 4% in experiment [6]. Also, the “%Inh” value in experiment [7] came out at 0%; in experiment [8], 2%; in experiment [9], 13%; in [10], 0%; in experiment [11] it was 0%; in experiment [12] it was 0%. Besides, the “%Inh” value in experiment [13] is reported as 10%; in experiment [14] it was 17%; in [15] it was 7%; in experiment [16], 11%; in experiment [17] it was 0%; in [18] it was 0%. Moreover, the “%Inh” value was determined as 3% in [19] and 0% in [20].
For the compound `CNc1cc(-c2ccc3c(N)n[nH]c3c2)nc(N)n1` [GSK2224810], the “%Inh” value is recorded as 0% in experiment [1]; 4% in [2]; 10% in experiment [3]; 0% in [4]; 0% in [5]; 0% in experiment [6]. In addition, the “%Inh” value in experiment [7] is given as 0%; in experiment [8], 5%; in experiment [9] it was 0%; in experiment [10], 15%; in experiment [11], 0%; in experiment [12], 27%. Besides, the “%Inh” value in [13] turned out to be 0%; in experiment [14] it was 0%; in experiment [15], 6%; in [16], 6%; in experiment [17] it was 0%; in [18] it was 85%. Further, the “%Inh” value in [19] came out at 18%; in [20] it was 57%.
Turning to `CC(=O)c1cccc(NC(=O)NC2CCN(c3ccnc(Nc4ccc(F)cc4)n3)C2)c1` (stereo not shown) [GSK1379710], the “%Inh” value in experiment [1] came to 0%; in [2], 3%; in [3] it was 31%; in experiment [4], 0%; in experiment [5], 7%; in experiment [6], 0%. The “%Inh” value is 9% in [7]; 0% in [8]; 0% in [9]; 15% in experiment [10]; 0% in [11]; 11% in [12]. The “%Inh” value in experiment [13] turned out to be 27%; in [14] it was 0%; in [15], 10%; in [16], 9%; in experiment [17], 0%; in experiment [18] it was 31%. The entries for the “%Inh” value in experiment [19] and in experiment [20] were 13% and 32%, respectively.
Consider `CCn1c(-c2c(N)noc2C)nc2cnccc21` [SB-737856], for which the “%Inh” value in experiment [1] worked out at 0%; in experiment [2] it was 0%; in experiment [3] it was 29%; in experiment [4] it was 0%; in [5], 0%; in experiment [6], 0%. The “%Inh” value in experiment [7] is 0%; in experiment [8] it was 0%; in [9], 0%; in experiment [10] it was 0%; in [11], 6%; in [12] it was 7%. For the same compound, the “%Inh” value in experiment [13] was determined as 32%; in experiment [14], 1%; in [15] it was 11%; in [16], 0%; in experiment [17], 0%; in [18], 0%. The “%Inh” value in experiment [19] came to 0%; in experiment [20], 16%.
For the compound `COC(=O)C(NC(=O)NC1CCN(c2ccnc(Nc3ccc(F)cc3)n2)C1)c1ccccc1` (stereo not shown) [GSK1379712], the “%Inh” value was determined as 0% in experiment [1]; 0% in [2]; 18% in experiment [3]; 0% in experiment [4]; 13% in experiment [5]; 3% in [6]. The “%Inh” value in [7] was determined as 4%; in experiment [8], 1%; in experiment [9], 0%; in [10], 18%; in [11], 0%; in experiment [12], 24%. Also, the “%Inh” value was 3% in [13]; 0% in experiment [14]; 14% in experiment [15]; 4% in [16]; 0% in experiment [17]; 0% in experiment [18]. Further, the “%Inh” value was 0% in experiment [19] and 12% in experiment [20].
Regarding `CNc1nc(-c2ccc3c(N)n[nH]c3c2)cc(N2C[C@@H](C(=O)Nc3ccccc3)CC[C@H]2C)n1` [GSK2298859], the “%Inh” value is 66% in experiment [1]; 0% in [2]; 0% in experiment [3]; 0% in experiment [4]; 0% in experiment [5]; 0% in experiment [6]. In addition, the “%Inh” value is 0% in experiment [7]; 0% in experiment [8]; 16% in experiment [9]; 0% in [10]; 0% in [11]; 10% in experiment [12]. The “%Inh” value in experiment [13] is on record as 0%; in [14], 0%; in [15], 20%; in experiment [16] it was 0%; in [17], 18%; in experiment [18], 32%. For the same compound, the “%Inh” value in experiment [19] is given as 0%; in experiment [20], 97%.
